Measurements taken from PubChem BioAssay AID652104 (National Center for Advancing Translational Sciences (NCATS), 2013).
Several values for one entry are separate records, joined by “and”; a condition that tells them apart may be missing. Identical values can stand only once. Hit rate of the full screen: of about 410,000 compounds, about 7,200 (1.8%) were called active. Inconclusive results (about 7%) are left out. Calls come from the whole dose curve; as a rule, active = well fitted activation curve with a large enough effect; inconclusive = small, poorly fitted or top-dose-only effect, or another doubt; inactive = no such curve, though single readings can be large or run the other way. The entries come from a sample that favours actives as a whole. More than one record can exist for a structure, and the calls need not agree.

Experiment: qHTS of TDP-43 Inhibitors; note: nearly all actives have a fitted effect of over 50% in size; for growth rescue (activation): % of control where 0% means no effect
Conditions: TDP-43 expressing yeast growth rescue, BacTiter-Glo, 24 h; series mostly up to 46.1 µM; growth rescue (activation): at the top concentration
Procedure, shortened: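 In this qHTS, compounds that restore growth of yeast expressing TDP-43 appear as activators. Cells (OD600=0.02, galactose medium, raffinose-pregrown) are incubated with compound 24 hr at 30 deg C and growth is quantified by BacTiter-Glo.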
Potency is the fitted concentration of half-maximal effect.

SMILES	growth rescue (activation)	Potency
O=C(Nc1ccc2c(c1)OCO2)c1sc2cc(Cl)ccc2c1Cl	11.5% (inactive)	–
COc1ccc(CCNc2nc3c(-c4cccc(F)c4)nnn3c3ccccc23)cc1OC	17.4% (inactive)	–
CCOc1ccc(CNC(=O)C2CCCN(S(=O)(=O)N(CC)c3ccc(OCC)cc3)C2)cc1 (centres undefined)	18% (inactive)	–
O=c1cc(-c2ccccc2)n2c(SCc3ccccc3)nnc2[nH]1	19% (inactive)	–
CC1(C(=O)NS(=O)(=O)c2ccccc2)CCN1C(=O)c1ccccc1 (centres undefined)	0.758% (inactive)	–
O=C(COC(=O)c1ccc(Cl)nc1)NCc1cccs1	16.7% (inactive)	–
COc1ccccc1C(=O)Nc1c(C(=O)Nc2ccc(C)cc2)oc2ccccc12	6.8% (inactive)	–
COc1ccc(CNC(=O)c2ccc3c(O)c(S(=O)(=O)c4ccccc4)c(=O)[nH]c3c2)cc1	6.56% (inactive)	–
Cc1cccc(-n2c(SCC(N)=O)nc3c(oc4ccccc43)c2=O)c1	26.1% (inactive)	–
N#C/C(=C\c1cccc(F)c1)c1nc(-c2cc3c(ccc4ccccc43)oc2=O)cs1	-13.3% (inactive)	–
CCS(=O)(=O)N1CCc2cc(C(=O)NCc3ccc(C)cc3)ccc21	20.1% (inactive)	–
O=C(CSc1nnc(CNC(=O)c2ccc(F)cc2)o1)Nc1ccc2c(c1)OCO2	-0.573% (inactive)	–
CCc1ccccc1NC(=O)c1cnn(-c2ccc(F)cc2)c1C1CCNCC1	23% (inactive)	–
O=C(O)c1ccc(NS(=O)(=O)c2cccc3nsnc23)cc1	-12.3% (inactive)	–
Cc1ccccc1-n1nnnc1SCCCC(=O)c1ccc(F)cc1	–	35.5 µM (active)
CCN(CCn1cccn1)Cc1cn[nH]c1-c1ccc(OC)cc1F	3.87% (inactive)	–
CCN(C(=O)Cc1c(C(=O)O)n(CC)c2ccccc12)c1ccccc1C	–	25.1 µM (active)
CCn1c(=O)cc(OCC(=O)Nc2cc(Cl)c(OC)cc2OC)c2ccccc21	8.79% (inactive)	–
Cc1ccc(NC(=O)c2cc(S(=O)(=O)NCCC3=CCCCC3)ccc2F)cc1C	2.32% (inactive)	–
CCCCn1c(CNC(=O)C23CC4CC(CC(C4)C2)C3)nnc1SCC(=O)Nc1ccc(C)cc1	16.7% (inactive)	–
CCOC(=O)c1ccc[n+](CC(=O)Nc2ccccc2OC(F)F)c1	1.27% [at 0.397 µM] (inactive)	–
O=S(=O)(NCc1ccc(Cl)cc1Cl)c1cccs1	–	8.91 µM (active)
COc1ccccc1CNC(=O)C(=O)NCC(c1ccco1)S(=O)(=O)c1ccc(F)cc1 (centres undefined)	18.5% (inactive)	–

SMILES	growth rescue (activation)	Potency
CC(Nc1ccc(-c2nc(-c3ccco3)no2)cc1[N+](=O)[O-])c1ccccc1 (centres undefined)	-6.77% (inactive)	–
Cc1cn(C)c(CC(=O)NCc2ccccc2)c1C(=O)O	11.9% (inactive)	–
COc1ccc(-c2ccc(C(=O)NCCN3CCOCC3)c3occc23)c(C)c1	-17.6% (inactive)	–
Cn1nnnc1SCCCNCc1cccc(OCc2ccc(Cl)cc2)c1	5.55% (inactive)	–
Cc1ccc2onc(CC(=O)N3CCN(c4ccc(Cl)cc4)CC3)c2c1	–	20 µM (active)
COc1ccc(S(=O)(=O)N2CCOCC2)c(C)c1C	8.68% (inactive)	–
Cc1cc2ncn(CCCCOc3ccccc3)c2cc1C	-9.16% (inactive)	–
COc1ccccc1CNCc1ccc(C(=O)O)s1	16.3% (inactive)	–
COc1ccc(Cl)cc1C(=O)OCC(=O)NCc1cccs1	-0.926% (inactive)	–
Nc1ccccc1Sc1cc(Cl)nnc1Cl	–	12.6 µM (active)
CCC(C)C(=O)Nc1ccccc1N1CCN(c2ccc(F)cc2)CC1 (centres undefined)	–	25.1 µM (active)
O=C(CCn1ccc2cc(S(=O)(=O)N3CCCC3)ccc21)NCc1cccc(Cl)c1	17.2% (inactive)	–
COc1ccc(S(=O)(=O)N2CCN(C(=S)NCC3CCCO3)CC2)cc1OC (centres undefined)	-11.9% (inactive)	–
Cc1cccc(CNS(=O)(=O)c2ccc(-c3cnc(C4CC4)o3)cc2)c1	–	inactive and 12.6 µM (active)
Cc1ccc(Cn2c(=O)n(Cc3nc(-c4ccccc4)no3)c(=O)c3cc4c(cc32)OCO4)cc1	1.98% (inactive)	–
Cc1nc2ccccc2c(-c2ccccc2)c1C(=O)c1ccccc1	–	22.4 µM (active)
O=C(Cc1ccccc1)NCC1OCCc2ccccc21 (centres undefined)	14.4% (inactive)	–
COc1ccc2ncc3c(-c4ccc(C)c(C)c4)nn(CC(=O)NC4CCCC4)c3c2c1	16.1% (inactive)	–
N#Cc1nc(/C=C/c2ccc(F)cc2)oc1NC1CCCCC1	7.58% (inactive)	–
Cc1nnc(NC(=O)CSc2nc3c([nH]c4ccccc43)c(=O)n2-c2cccc(Cl)c2)s1	27.2% (inactive)	–
CCOc1ccccc1Oc1cn[nH]c1-c1ccc(OC)cc1O	–	22.4 µM (active)
O=S(=O)(Nc1ccc(OC(F)(F)F)cc1)c1cccc2nonc12	–	11.2 µM (active)
Cn1c(=O)c(C(=O)O)nn(-c2ccccc2)c1=O	6.32% (inactive)	–

SMILES	growth rescue (activation)	Potency
CC(C)(C)c1ccc(OCC(=O)N2CCC(c3nc4ccccc4s3)CC2)cc1	20.2% (inactive)	–
O=C(CSc1nc2c(c(=O)[nH]1)CN(Cc1ccc3c(c1)OCO3)CC2)Nc1cc(F)ccc1F	-2.02% (inactive)	–
Cn1nccc1C(=O)NC1CCCc2c1cnn2-c1ccc(F)cc1F (centres undefined)	10.7% (inactive)	–
CCNc1nc(-c2cc3ccccc3o2)cs1	–	14.1 µM (active)
COc1ccc(CCNC(=O)c2ccc3c(c2)nc(C)n3-c2ccc(Br)cc2)cc1OC	11.1% (inactive)	–
C=CCC(NCc1ccco1)c1ccc(OC)cc1 (centres undefined)	-8.96% (inactive)	–
CC(=O)c1ccc(OC(=O)N2CCOCC2)cc1	-20.1% (inactive)	–
CCc1ccc(NC(=O)CCS(=O)(=O)c2cc3c(cc2Cl)NC(=O)CO3)cc1	5.16% (inactive)	–
COc1cc(OC)cc(-c2nc3nc(C)c(CCC(=O)Nc4ccc(C)cc4)c(C)n3n2)c1	-11.3% (inactive)	–
Cc1ccc(C)n1-c1nnc(N2CCC(C(=O)NCc3ccccc3Cl)CC2)s1	7.93% (inactive)	–
COc1cc(OC)cc(C(=O)NNC(=O)CNC(=O)c2ccc(Br)o2)c1	-3.31% (inactive)	–
O=C(CCOc1ccccc1)N(Cc1cccnc1)c1nc2ccc(Cl)cc2s1	20.1% (inactive)	–
Oc1ccc(-c2[nH]ncc2-c2nc3ccccc3s2)c(O)c1	18.5% (inactive)	–
N#CCSc1nn(-c2ccc(F)cc2)c(=S)s1	–	15.8 µM (active)
O=c1[nH]c2cc(Br)ccc2n2cccc12	–	10 µM (active)
CC(=O)c1ccc(NC(=O)CCc2nc(-c3ccc(C)cc3)no2)cc1	14.4% (inactive)	–
Cc1ccc(NC(=O)C(=O)NCC(c2cccnc2)N2CCOCC2)cc1 (centres undefined)	20.9% (inactive)	–
COc1ccccc1C1C(C(=O)N2CCCCC2)=C(C)Nc2nc3ccccc3n21 (centres undefined)	15.8% (inactive)	–
COc1ccc(Cn2ccnc2SCC(=O)Nc2ccc3c(c2)OCO3)cc1	31.9% (inactive)	–
Cc1nc(-c2ccc(F)cc2)c(CC(=O)Nc2cc(S(=O)(=O)N3CCCCC3)ccc2C)s1	-16.5% (inactive)	–
COC(=O)C1NN=C(C(=O)c2ccc(Br)cc2)C1c1cccc(Br)c1 (centres undefined)	–	25.1 µM (active)
Cc1ccc(-n2ncc3c(=O)n(Cc4cccc(C(F)(F)F)c4)cnc32)cc1C	22.9% (inactive)	–
CCCCCn1c(=O)c(C(=O)OCC)c(Cl)c2ccccc21	-8.57% (inactive)	–
